From PubChem BioAssay (Tox21)
Inconclusive results are not listed. Calls of active or inactive are those of the source. The call rests on the fitted dose curve; in most records, active means well fitted inhibition curve with a large enough effect in the signal ratio in the repeat runs (not every such curve was filed as active); inconclusive means weak or mixed curves, or effect the other way; inactive means no such curve, though single readings can be large or run the other way; the % refers to the signal ratio.
On the % scale 0 is the no-effect control and ±100 the full control effect.

Each molecule was assayed against Glucocorticoid receptor (Homo sapiens) (UniProt P04150) (assay: qHTS assay to identify small molecule antagonists of the glucocorticoid receptor (GR) signaling pathway (AID 720692)). Conditions: GR-bla HeLa, beta-lactamase FRET ratio, dexamethasone-stimulated, 18 h; series mostly up to 58.5 µM; activity change, negative = inhibition: at the top concentration.
Sequence of Glucocorticoid receptor (Homo sapiens) (P04150 whole entry, looked up): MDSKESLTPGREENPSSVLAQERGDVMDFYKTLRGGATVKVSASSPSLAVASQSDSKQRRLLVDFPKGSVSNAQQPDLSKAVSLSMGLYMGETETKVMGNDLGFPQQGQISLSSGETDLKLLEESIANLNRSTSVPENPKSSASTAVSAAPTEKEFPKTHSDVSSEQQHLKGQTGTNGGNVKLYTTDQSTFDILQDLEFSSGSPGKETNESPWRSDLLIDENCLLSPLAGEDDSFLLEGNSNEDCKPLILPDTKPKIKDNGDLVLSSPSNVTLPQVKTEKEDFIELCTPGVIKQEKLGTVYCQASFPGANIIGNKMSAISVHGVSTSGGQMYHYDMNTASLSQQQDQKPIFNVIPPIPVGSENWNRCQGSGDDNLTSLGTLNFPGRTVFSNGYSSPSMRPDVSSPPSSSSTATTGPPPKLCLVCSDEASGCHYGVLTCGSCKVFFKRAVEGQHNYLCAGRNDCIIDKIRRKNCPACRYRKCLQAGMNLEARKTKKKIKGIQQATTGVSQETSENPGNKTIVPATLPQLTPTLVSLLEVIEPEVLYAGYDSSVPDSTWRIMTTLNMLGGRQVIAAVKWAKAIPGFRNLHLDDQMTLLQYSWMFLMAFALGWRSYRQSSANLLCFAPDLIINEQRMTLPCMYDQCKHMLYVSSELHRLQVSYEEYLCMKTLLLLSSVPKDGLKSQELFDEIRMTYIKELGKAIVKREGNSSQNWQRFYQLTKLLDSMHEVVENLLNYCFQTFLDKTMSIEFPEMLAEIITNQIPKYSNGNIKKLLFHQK
Text: U.S. Tox21 Program National Center for Advancing Translational Sciences [NCATS] NIH Chemical Genomics Center [NCGC] U.S. Environmental Protection Agency [EPA] National Institutes of Environmental Health Sciences [NIEHS] National Toxicology Program [NTP] U.S. Food and Drug Administration [FDA] Tox21 Assay Overview: The Glucocorticoid receptor (GR) is one of the members of the nuclear receptor family of ligand-dependent transcription factors. GR plays a critical role in carbohydrate, protein and lipid metabolisms and programmed cell death. CellSensor GR-bla HeLa cell line (Invitrogen) contains a beta-lactamase reporter gene under the control of the glucocorticoid response element stably integrated into HeLa cells, a cervical cancer cell line that expresses glucocorticoid receptor. The activation of the reporter gene under culture conditions can be detected by fluorescence intensity. This cell line has been used to screen the Tox21 10K compound library and to identify the compounds that inhibit the GR signaling.
Tox21 Assay Protocol Summary: The GR-bla HeLa cells were dispensed at 1500 cells/5 ul/well in 1536-well black wall/clear bottom plates using a Multidrop Combi (ThermoFisher Scientific, Waltham, MA) dispenser. After the assay plates were incubated at a 37 C/5% CO2 incubator for 4 hours, 23 nL of compounds dissolved in DMSO, positive controls or DMSO only was transferred to the assay plate by a pintool station (Kalypsys, San Diego, CA), followed by addition of 1 uL of dexamethasone (5 nM, final concentration in the well). The plates were incubated at 37 C for 18 hours. After 1 uL of LiveBLAzerTM B/G FRET substrate was added using a Flying Reagent Dispenser (Aurora Discovery, San Diego, CA), the plates were incubated at room temperature for 2 hours, and fluorescence intensity was measured by an Envision plate reader (PerkinElmer, Shelton, CT).
O=C(O)CCSSCCC(=O)O was tested, and the “activity change, negative = inhibition” value was -12.4% [at 78.9 µM] (inactive). C=COCCOCCOCCOC=C was tested, and the “activity change, negative = inhibition” value was 7.2% (inactive). For C=C(C)C(=O)OCCN(CC)CC, the “activity change, negative = inhibition” value was -2% (inactive). For CC(C)=CCOC(=O)c1ccccc1, the “activity change, negative = inhibition” value was 19.4% (inactive). With CC(=O)c1sc(C)nc1C the “activity change, negative = inhibition” value was 12.1% (inactive). With CCCCCCCCOS(=O)(=O)O the “activity change, negative = inhibition” value was -16.7% (inactive). With C[Si](C)(C)C the “activity change, negative = inhibition” value was 1.59% (inactive). CC1(C)S[C@@H]2[C@H](N=CN3CCCCCC3)C(=O)N2[C@H]1C(=O)O was tested, and the “activity change, negative = inhibition” value was 12.2% (inactive). With O=C1c2ccccc2C(=O)N1CCl the “activity change, negative = inhibition” value was -1.28% (inactive). In the case of C[Si](C)=O, the activity change, negative = inhibition is reported as 3.35% [at 7.04 µM] (inactive). With CCNC(=O)C1CC(C)CCC1C(C)C (stereo not given) the “activity change, negative = inhibition” value was 18% (inactive). For O=Cc1ccc(Cl)c(Cl)c1, the “activity change, negative = inhibition” value was -0.236% [at 78.9 µM] (inactive). With Cc1cc(Cl)c(C)cc1Cl the “activity change, negative = inhibition” value was -1.73% (inactive). For O=C(OCC(COC(=O)c1cccnc1)(COC(=O)c1cccnc1)COC(=O)c1cccnc1)c1cccnc1, the “activity change, negative = inhibition” value was -10.5% (inactive). With COC(=O)CCc1ccc(OCC(O)CNC(C)C)cc1 (stereo not given) the “activity change, negative = inhibition” value was 1.9% (inactive). For C[C@@H](O)[C@H]1C(=O)N2C(C(=O)O)=C(SCCN=CN)C[C@H]12, the “activity change, negative = inhibition” value was 5.33% [at 27 µM] (inactive). In the case of c1ccc2nccnc2c1, the “activity change, negative = inhibition” value is reported as -12.9% [at 78.9 µM] (inactive). O=C(OCc1ccccc1)C(=O)OCc1ccccc1 was tested, and the “activity change, negative = inhibition” value was 4.76% (inactive). In the case of On1nnc2ccccc21, the “activity change, negative = inhibition” value is reported as -0.791% (inactive). CC(C)N(c1ccccc1)C(C)C was tested, and the “activity change, negative = inhibition” value was 9.88% (inactive). For Cc1cccc(C)c1NC(=O)c1ccccc1C(=O)O, the “activity change, negative = inhibition” value was -5.03% (inactive). With O=C(CCNNC(=O)c1ccncc1)NCc1ccccc1 the “activity change, negative = inhibition” value was -0.443% (inactive). CC(C)NCC(O)COc1cccc2[nH]ccc12 (stereo not given) was tested, and the “activity change, negative = inhibition” value was 12.8% (inactive). In the case of CC(CN)CC(C)(C)CCN (stereo not given), the “activity change, negative = inhibition” value is reported as 12.7% [at 78.9 µM] (inactive). In the case of COc1ccc2c(c1OC)C(=O)O[C@@H]2[C@H]1c2c(cc3c(c2OC)OCO3)CCN1C, the “activity change, negative = inhibition” value is reported as 8.58% (inactive). With Cc1cc(NC(=O)C2=C(O)c3ccccc3S(=O)(=O)N2C)no1 the “activity change, negative = inhibition” value was -8.52% (inactive). With O=C(CS(=O)Cc1ccco1)NC/C=C\COc1cc(CN2CCCCC2)ccn1 (stereo not given) the “activity change, negative = inhibition” value was 11.9% (inactive). In the case of COCCOCCOCCOCCOCCO, the “activity change, negative = inhibition” value is reported as 13.1% (inactive). For O=S(=O)(O)CCN1CCN(CCO)CC1, the “activity change, negative = inhibition” value was -1.93% (inactive). CCCCCCN was tested, and the “activity change, negative = inhibition” value was 5.98% (inactive). For NS(=O)(=O)c1ccc(NC(=O)CCC(=O)O)cc1, the “activity change, negative = inhibition” value was -17.1% (inactive). In the case of CCN1CCc2nc(N)oc2CC1, the “activity change, negative = inhibition” value is reported as -19.6% (inactive). CC1COc2ccccc2N1 (stereo not given) was tested, and the “activity change, negative = inhibition” value was -0.199% (inactive). Cc1ccc(S(=O)(=O)O)c(C)c1 was tested, and the “activity change, negative = inhibition” value was 8.6% (inactive). Cc1ccc2c(c1)OCC(=O)CO2 was tested, and the “activity change, negative = inhibition” value was -1.29% (inactive). For CCCCCCCC/C=C\CCCCCCCC(=O)OCCCC, the “activity change, negative = inhibition” value was -18.5% [at 27 µM] (inactive). In the case of COc1ccc2c(c1)C(=O)N(CCc1ccc(S(=O)(=O)NC(=O)NC3CCCCC3)cc1)C(=O)C2(C)C, the “activity change, negative = inhibition” value is reported as -10.4% [at 27 µM] (inactive). With CCN(C)C(=O)Oc1cccc([C@H](C)N(C)C)c1 the “activity change, negative = inhibition” value was -2.2% (inactive). For COc1cc(N)ccc1C, the “activity change, negative = inhibition” value was -4.92% (inactive). With FC(F)(F)c1ccccc1-n1ccnc1 the “activity change, negative = inhibition” value was -19% (inactive).
